Assay outcomes as filed in PubChem.
FLuc inh-1 = Firefly luciferase inhibition profiling of diverse chemical library using quantitative high-throughput screening | Luciferin 4-monooxygenase (Photinus pyralis), P08659 | purified P. pyralis luciferase, luminescence, biochemical | Potency, µM (titrated, usually from 115 µM), usual class: inhibitors | 76,000 compounds, 2.5% hits | AID 1347043, 2019; note: nearly all actives have a fitted effect of over 65% in size
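Purified P. pyralis luciferase (10nM final) in 50mM Tris acetate pH 7.5, 10mM Mg acetate, 0.01% Tween-20, 0.05% BSA with 10uM D-luciferin and 10uM ATP. Compounds titrated qHTS. Luminescence imaged on CCD.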
NPR1 antag = Natriuretic polypeptide receptor (hNpr1) antagonism - Primary qHTS; HEK293 hNpr1 GloSensor cGMP, ANP-stimulated luminescence; 76,000 compounds, 1.6% hits; AID 1347048, 2019; Potency, µM (doses to about 46.3 µM), actives largely listed as inhibitors; Atrial natriuretic peptide receptor 1 (Homo sapiens), P16066; calls by dose curve; note: nearly all actives have a fitted effect of over 60% in size
Target sequence (P16066 whole entry, looked up): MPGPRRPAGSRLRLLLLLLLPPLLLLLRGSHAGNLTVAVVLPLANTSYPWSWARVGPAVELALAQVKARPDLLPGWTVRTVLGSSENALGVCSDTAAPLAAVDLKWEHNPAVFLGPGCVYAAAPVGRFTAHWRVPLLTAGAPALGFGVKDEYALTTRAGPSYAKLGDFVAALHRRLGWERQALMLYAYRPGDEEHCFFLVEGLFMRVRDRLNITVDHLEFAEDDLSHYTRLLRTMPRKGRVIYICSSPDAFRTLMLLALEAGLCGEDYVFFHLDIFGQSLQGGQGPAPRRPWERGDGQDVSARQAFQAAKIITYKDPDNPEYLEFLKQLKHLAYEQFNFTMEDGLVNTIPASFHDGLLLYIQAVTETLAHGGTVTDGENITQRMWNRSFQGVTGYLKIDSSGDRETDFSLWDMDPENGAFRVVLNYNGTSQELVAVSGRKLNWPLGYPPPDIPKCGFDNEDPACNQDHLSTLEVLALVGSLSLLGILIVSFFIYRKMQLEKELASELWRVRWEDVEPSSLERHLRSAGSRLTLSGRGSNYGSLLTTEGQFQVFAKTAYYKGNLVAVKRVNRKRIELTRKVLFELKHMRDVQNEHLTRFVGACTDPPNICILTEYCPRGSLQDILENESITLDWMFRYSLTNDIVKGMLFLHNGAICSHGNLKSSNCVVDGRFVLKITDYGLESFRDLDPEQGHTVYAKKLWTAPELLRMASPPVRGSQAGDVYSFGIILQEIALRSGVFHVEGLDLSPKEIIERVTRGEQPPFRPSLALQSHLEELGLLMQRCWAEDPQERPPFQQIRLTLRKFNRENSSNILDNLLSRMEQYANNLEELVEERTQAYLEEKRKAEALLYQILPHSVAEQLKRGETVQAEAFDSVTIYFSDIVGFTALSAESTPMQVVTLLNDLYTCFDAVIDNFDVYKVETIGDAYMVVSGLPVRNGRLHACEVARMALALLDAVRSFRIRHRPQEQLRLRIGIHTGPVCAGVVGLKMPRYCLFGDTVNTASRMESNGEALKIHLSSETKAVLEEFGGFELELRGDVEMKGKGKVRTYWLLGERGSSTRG
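HEK293 cells stably expressing human Npr1 and cGMP GloSensor pGS-40F, loaded 2 h with 2% GloSensor reagent, given compound 30 min at room temperature. Luminescence read before and 20 min after 0.1 nM hNppA.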
3T3 cytotox = Cytotoxic Profiling in NIH 3T3 Cell Line of Diverse Libraries Using Quantitative High-Throughput Screening; NIH 3T3 viability, CellTiter-Glo ATP luminescence, 48-72 h; AID 1345082, 2018; Potency, µM (highest dose often 96.7 µM), actives largely listed as inhibitors; 94,000 compounds, 4.3% hits; note: nearly all actives have a fitted effect of over 55% in size
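ATP-dependent luminescence (CellTiter-Glo) served as the viability signal for NIH 3T3 cells treated with compound for 48 or 72 hr at 37 °C.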
HEK293 tox = Cytotoxic Profiling in HEK 293 Cell Line of Diverse Libraries Using Quantitative High-Throughput Screening. 94,000 compounds, 6.6% hits. Potency, µM (doses to about 115 µM), usual class: inhibitors. HEK 293 viability, ATP luminescence (CellTiter-Glo), 48-72 h. AID 1345083, 2018; note: nearly all actives have a fitted effect of over 60% in size
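Luminescence from cellular ATP, measured with CellTiter-Glo, indicates HEK 293 viability. Cells plated at 250 cells/well are treated with compound for 48 or 72 hr at 37 degree Celsius before reagent addition.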
FLuc SDR -ATP = Firefly luciferase (FLuc-C-HiBiT) SDR gain of signal screen - without ATP | shares compounds with FLuc inh-1 | Purified FLuc-C-HiBiT, Nano-Glo HiBiT luminescence, no ATP | Potency, µM (series often up to 32.7 µM), usual class: activators | 1,300 compounds, 7.8% hits; note: nearly all actives have a fitted effect of over 55% in size
FLuc SDR ATP = Firefly luciferase (FLuc-C-HiBiT) SDR gain of signal screen - plus ATP. shares compounds with FLuc inh-1. purified FLuc-C-HiBiT + ATP, HiBiT complementation luminescence. Potency, µM (doses to about 32.7 µM), usual class: activators. 1,300 compounds, 8.7% hits. AID 1963319, 2024;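 note: signal reports ligand binding via conformational change of the enzyme rather than luciferase catalysis; nearly all actives have a fitted effect of over 55% in size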
FLuc inh-2 = Firefly luciferase (FLuc-C-HiBiT) enzymatic inhibition screen - Functional assay | shares compounds with FLuc inh-1 | purified FLuc-C-HiBiT enzyme, luciferin luminescence | Potency, µM (titrated, usually from 32.7 µM), actives largely listed as inhibitors | 1,300 compounds, 42% hits | AID 1963320, 2024; note: nearly all actives have a fitted effect of over 70% in size
Large screens that a line does not name were inactive (follow-up assays come after a bar, where shown). Hits are enriched below; roughly 11% of the tested compounds scored in any of these assays. Unless noted, calls come from the whole dose curve; as a rule, active = well fitted curve in the direction sought with a large enough effect; inconclusive = small, poorly fitted or top-dose-only effect, or another doubt; inactive = no such curve, though single readings can be large; an effect the other way counts as inactive or inconclusive.

CCN1c2cc(C(=O)Nc3ccc(C(C)C)cc3)ccc2C(=O)N2CCCCCC21 (centres undefined)	3T3 cytotox 22µM, HEK293 tox inconclusive
CC(C)c1cc(N2C[C@H](O)[C@@H](N3CCCCC3)C2)n2nccc2n1	none
O=C1c2c(nc(COc3ccc(Cl)cc3)n2Cc2ccccc2)NCCN1CCOc1ccccc1	3T3 cytotox inconclusive, HEK293 tox inconclusive
COCCNc1ncc(-c2cccc(NC(C)=O)c2)c2c1OCC2	FLuc inh-1 6.3µM, NPR1 antag inconclusive, 3T3 cytotox inconclusive, HEK293 tox inconclusive | FLuc SDR -ATP inactive | FLuc SDR ATP inconclusive | FLuc inh-2 inconclusive
O=S(=O)(Cc1ccccc1F)N1CCCC(CN2CCOCC2)CC1 (centres undefined)	none
CNC(=O)[C@H]1C[C@H](Oc2ccccc2)CN1C(=O)c1cccc(C)c1	none
c1ccc(COc2ccccc2-c2nc3ccccc3s2)cc1	none (no result: FLuc inh-1, NPR1 antag, 3T3 cytotox, HEK293 tox) | FLuc SDR -ATP inactive | FLuc SDR ATP inactive | FLuc inh-2 inconclusive
C#CCNC(=O)CNC(=O)c1cccc(-c2ccc(C(F)(F)F)cc2)c1	HEK293 tox inconclusive (no result: FLuc inh-1, NPR1 antag)
COc1cccc(C(=O)NCCNC(=O)c2ccc(-c3cncnc3)cc2)c1	HEK293 tox inconclusive (no result: FLuc inh-1, NPR1 antag)
O=C(Nc1ncc(-c2ccccc2)c2c1OCC2)c1ccccc1	FLuc inh-1 5.6µM, 3T3 cytotox inconclusive, HEK293 tox inconclusive | FLuc SDR -ATP inactive | FLuc SDR ATP inactive | FLuc inh-2 inconclusive
CNC(=O)c1cccc(-c2cnc(Nc3cccnc3OC)c3c2CCO3)c1	FLuc inh-1 3.5µM, NPR1 antag inconclusive, 3T3 cytotox 45µM, HEK293 tox 28µM | FLuc SDR -ATP inactive | FLuc SDR ATP inactive | FLuc inh-2 5.1µM
OC1(c2csc(CN3CCN(c4ccccn4)CC3)n2)CCN(Cc2ccccc2)CC1	HEK293 tox inconclusive
CNc1nc(NCCC2CN(c3cnn(C)c(=O)c3)CCO2)ncc1F (centres undefined)	none
CNC(=O)c1cccc(-c2cnc(NC(=O)Cc3ccccc3)c3c2CCO3)c1	FLuc inh-1 0.45µM, NPR1 antag 8.9µM, 3T3 cytotox inconclusive, HEK293 tox inconclusive | FLuc SDR -ATP 11µM | FLuc SDR ATP inconclusive | FLuc inh-2 3.2µM
COc1cccc(OC)c1CN1CC(O)CN([S+](=O)([O-])c2ccc(F)cc2)CC1=O (centres undefined)	HEK293 tox inconclusive (no result: FLuc inh-1, NPR1 antag)
CCc1ccccc1NC(=O)Cn1c(N2CCC(C)CC2)nc(C)cc1=O	3T3 cytotox inconclusive, HEK293 tox inconclusive
COc1ccc([C@H]2C[C@@H](O)[C@@H](O)[C@@H]2NCc2cccc(C#N)c2)cc1	3T3 cytotox 89µM
CCc1ccccc1NC(=O)Cn1c(N2CCOCC2)nc(COC)cc1=O	none
O=C(Nc1ccccc1)C1CCN(C(=O)N2CC3CC(C2)[C@H]2CCCC(=O)N2C3)CC1 (some centres undefined)	none | FLuc SDR -ATP inactive | FLuc SDR ATP inactive | FLuc inh-2 inactive
COc1ccc(Nc2cnc3ccc(N(C)Cc4cccnc4)nn23)cc1	3T3 cytotox inconclusive, HEK293 tox inconclusive
COc1cccc(C(=O)N2CCC3(CC2)CCN(CCc2ccccc2)c2ccccc2O3)c1	3T3 cytotox inconclusive, HEK293 tox inconclusive
O=C(c1ccc(F)cc1)N1CCCC(C(=O)N2CCC(c3nc4ccncc4[nH]3)C2)C1 (centres undefined)	none (no result: FLuc inh-1, NPR1 antag)
CC(C)c1ccc(CC(=O)N2CCCc3ncc(C(=O)NCc4ccncc4)cc32)cc1	HEK293 tox inconclusive
COc1ccc(CNC(=O)c2cc3n(n2)CC(c2ccc(Cl)cc2)OC3)cc1OC (centres undefined)	NPR1 antag inconclusive, 3T3 cytotox inconclusive, HEK293 tox inconclusive
COc1ccc(-c2ccnc3nc(C(C)C)nn23)cc1OC	3T3 cytotox inconclusive
COc1ccc(N2CCN(C(=O)Cn3cccc3-c3nc(-c4ccc5c(c4)OCO5)no3)CC2)cc1	none | FLuc SDR -ATP inactive | FLuc SDR ATP inactive | FLuc inh-2 inactive
CNC(=O)C1(N2CCC[C@H]2C(=O)N2CCC(C)CC2)CCCCC1	none
CCN1c2cc(C(=O)N3CCN(C4CCCCC4)CC3)ccc2C(=O)N2CCCCC21 (centres undefined)	HEK293 tox inconclusive
NC(=O)COC(=O)c1ccccc1-c1nc2ccccc2s1	none (no result: FLuc inh-1, NPR1 antag, 3T3 cytotox, HEK293 tox) | FLuc SDR -ATP inactive | FLuc SDR ATP inactive | FLuc inh-2 inactive
O=C(Cc1ccc(F)cc1)N1CCN(c2ccc3nnc(C4CC4)n3n2)CC1	3T3 cytotox inconclusive (no result: FLuc inh-1, NPR1 antag)
CCc1cccc(NC(=O)c2ccc3c(c2)N(C)C2CCCCN2C3=O)c1 (centres undefined)	FLuc inh-1 inconclusive, 3T3 cytotox inconclusive, HEK293 tox inconclusive
O=C(NCc1ccccc1)c1nc2sccn2c1-c1ccccc1	none (no result: FLuc inh-1, NPR1 antag)
Cc1cc(C[C@@H]2COC[C@@H]2NC(=O)c2ccc3nc(C)sc3c2)on1	none
COCCN1Cc2ccc(NCc3ccccc3)nc2C(C)(C(=O)Nc2cccnc2)C1 (centres undefined)	3T3 cytotox inconclusive, HEK293 tox inconclusive
O=C(C1CCCC1)N1CCN(c2nccc(Nc3ccccc3F)n2)CC1	3T3 cytotox 22.4µM, HEK293 tox inconclusive (no result: FLuc inh-1, NPR1 antag)
O=C(Nc1cccc(-c2nnc3n2CCCC3)c1)c1ccc2c(c1)OCO2	FLuc inh-1 inconclusive, HEK293 tox inconclusive
CC1(COCC2CC2)COc2ccc(C(=O)Nc3ccc(Cl)cc3)cc2N1 (centres undefined)	NPR1 antag inconclusive, 3T3 cytotox 35.5µM, HEK293 tox 28.2µM
Fc1cccc(-c2cnc(Nc3ccc(N4CCOCC4)cc3)c3c2CCO3)c1	FLuc inh-1 10µM, 3T3 cytotox inconclusive, HEK293 tox inconclusive | FLuc SDR -ATP inactive | FLuc SDR ATP inactive | FLuc inh-2 inconclusive
CNC(=O)c1cccc(-c2cnc(Nc3ccccc3)c3c2CCO3)c1	FLuc inh-1 8.9µM, 3T3 cytotox 35µM, HEK293 tox 89µM | FLuc SDR -ATP inactive | FLuc SDR ATP inactive | FLuc inh-2 inconclusive
Cc1cccc(CCNC(=O)c2sc3nc4n(c(=O)c3c2C)CCCC4)c1	none (no result: FLuc inh-1, NPR1 antag, 3T3 cytotox, HEK293 tox) | FLuc SDR -ATP inactive | FLuc SDR ATP inactive | FLuc inh-2 inactive
CN1c2cc(C(=O)Nc3cccc(F)c3)ccc2C(=O)N2CCCCCC21 (centres undefined)	FLuc inh-1 8.9µM, 3T3 cytotox inconclusive, HEK293 tox inconclusive | FLuc SDR -ATP inactive | FLuc SDR ATP inactive | FLuc inh-2 inconclusive
COc1cccc(-c2cccc(CN3CCCC3C(=O)NCc3ccc(Cl)cc3)c2)c1 (centres undefined)	3T3 cytotox 39.8µM, HEK293 tox 39.8µM (no result: FLuc inh-1, NPR1 antag)
CN1c2cc(C(=O)Nc3cccc(Cl)c3)ccc2C(=O)N2CCCCCC21 (centres undefined)	FLuc inh-1 10µM, 3T3 cytotox inconclusive, HEK293 tox inconclusive | FLuc SDR -ATP inactive | FLuc SDR ATP inactive | FLuc inh-2 inconclusive
